Source: PubChem
The list is not random: actives were taken first. Their share in the collection is about 3.1%.
LMP1 NFkB inh – Epstein-Barr LMP1 NF-kappaB reporter inhibition | LMP1-induced NF-kappaB luciferase reporter cells, luminescence | inhibition, % at 12.5 µM | 350,000 compounds, 0.69% hits | AID 504558; in the data active = inhibition above about 41%; inconclusive = no clear call, values can overlap the other calls;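 note: 0% = neutral control wells and 100% = reference inhibitor control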
PAX8 inh HTS – lowers PAX8-driven luciferase in RMG-I cells. 360,000 compounds, 1.2% hits. AID 652154. inhibition, % at 12.6 µM. RMG-I TPO-luciferase reporter, SteadyGlo, 24 h;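 active = mean replicate inhibition at least 60% with every replicate also reaching 60%; inconclusive = only one of the two criteria is met; inactive = mean below 60% and not all replicates reaching 60%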;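 note: luciferase light reporting Pax8 driven TPO promoter activity; plate controls were median of neutral control wells for no effect and mitoxantrone controls for full effect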
TWEAK Fn14 block – TWEAK-Fn14 signaling inhibition; TWEAK-stimulated Fn14 reporter cells, luciferase luminescence, 8 h; inhibition, % at 10 µM; 360,000 compounds, 2% hits; AID 1159606; in the data active = inhibition above about 50%
LGR2 inh – blocks bursicon-induced cAMP signaling via Drosophila LGR2 | HEK293 LGR2, CRE-luciferase, bursicon-stimulated, 4 h | inhibition, % at 9.99 µM | AID 720647 | 380,000 compounds, 0.35% hits;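 active = drop in luminescence signal, shown as inhibition above about 50% in the replicate tests, limit read from the data, passing the limit was not always enough; inconclusive = probably only some replicates passing the limit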;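 note: agonist challenge used bursicon conditioned medium at about half maximal strength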
EWS-Fli block – EWS/Fli transcriptional activity inhibition; 350,000 compounds, 0.67% hits; inhibition, % at 12.6 µM; A673 NR0B1-luciferase reporter, viability-normalised; AID 651661;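 active = mean inhibition of at least 50% after viability correction, with every replicate also passing that limit; inconclusive = mean reaches 50% but only one of two replicates passes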;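 note: firefly luciferase signal divided by Alamar Blue viability fluorescence both relative to DMSO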
TROY NFkB inh – inhibitors of TROY-dependent NF-kB signaling; 360,000 compounds, 0.98% hits; Q293 LMP1-TROYcd NF-kB luciferase reporter, 4 h; inhibition, % at 10 µM; AID 1347056;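 active = compounds whose plate-normalised and pattern-corrected inhibition of the luciferase reporter signal at the single screening dose is 50% or more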
DNA binder FP – binds DNA displacing acridine orange. 640 compounds, 2% hits. AC35, µM (top dose mostly 68 µM), without a hit: at the highest dose activity change, negative = DNA binding. shares compounds with EWS-Fli block. salmon sperm DNA acridine orange fluorescence polarization;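 active = fitted curve reaches a 35% signal fall AC35 below twice the sample's top valid tested dose, actives reach about 48 µM in these data; inactive = the rest, including activity in the rising direction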;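 note: lower polarization ratio signals compound binding to DNA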
The depositor's hits bear a star; ? = inconclusive; nt = no result shown; [ ] = remark or other dose.

SMILES	LMP1 NFkB inh	PAX8 inh HTS	TWEAK Fn14 block	LGR2 inh	EWS-Fli block	TROY NFkB inh	others
C[C@H](CO)N1C[C@H](C)[C@H](CN(C)CC2CC2)Oc2ccc(NS(C)(=O)=O)cc2CC1=O	nt	8	nt	15	-5	nt
CC(C)(C)[C@H](N)C(=O)N[C@H]1CCC2C3CC=C4C[C@@H](O)CC[C@]4(C)C3CC[C@@]21C (stereo partly drawn)	-95	95*	-221	65*	56*	-6
COc1ccc2c3c(n(C)c2c1)[C@H](CO)N(Cc1ccccc1Cl)CC31CCN(C(=O)CN(C)C)CC1	nt	nt	nt	-12	3	nt
Cc1cccc(NC(=O)CN2CCN(C(=O)CNC(=O)c3ccc(-c4ccccc4)cc3)CC2)c1C	10	22	35	29	66*	30	DNA binder FP=13%
O=C(NCCc1ccccc1)c1ccccc1NC(=O)C1CCCO1 (stereo not drawn)	-9	-23	-8	-45	71*	-33	DNA binder FP=-15%
COc1ccc2c(c1)c([C@@H]1[C@H](C)[C@H]3CCCC[C@H]3CN1S(=O)(=O)c1ccc(C)cc1)cn2C	4	-5	84*	-8	9	13
C[C@@H]1CCCCO[C@@H](CN(C)S(=O)(=O)c2cccs2)[C@@H](C)CN([C@H](C)CO)C(=O)c2cc(NC(=O)Nc3cccc4ccccc34)ccc2O1	nt	7	nt	11	6	nt
COc1ccc(NC(=O)Nc2ccc3c(c2)C(=O)N([C@@H](C)CO)C[C@@H](C)[C@H](CN(C)Cc2ccncc2)OCCCC[C@H](C)O3)cc1	nt	-17	nt	11	-3	nt
C[C@@H]1CCCCO[C@H](CN(C)Cc2ccc(C(F)(F)F)cc2)[C@H](C)CN([C@@H](C)CO)C(=O)c2cc(NC(=O)NC3CCCCC3)ccc2O1	nt	32	nt	5	49	nt
Cc1ccsc1C(=O)OCC(=O)c1cc(C)n(C)c1C	51*	48	84*	71*	63*	12	DNA binder FP=-11%
CO[C@@H]1CC[C@@H]2CCN(C)C(=O)[C@@H](C)CN(C)C(=O)c3cccc(C#N)c3OC[C@@H]1O2	nt	4	nt	-3	0	nt
C[C@@H]1CCCCO[C@@H](CN(C)C(=O)Cc2ccccc2)[C@@H](C)CN([C@@H](C)CO)C(=O)c2cc(NS(=O)(=O)c3ccc(F)cc3)ccc2O1	nt	-10	nt	21	64*	nt	DNA binder FP=-9%
N#C[C@H]1[C@H](c2ccc(-c3ccccc3F)cc2)[C@@H](CO)N1C(=O)Cc1ccccc1	nt	?	nt	-26	62*	nt	DNA binder FP=11%
C=CCNC(=S)Nc1ccc(C)c(S(=O)(=O)N2CCCCC2)c1	4	10	15	13	2	-3
CN1C(=O)/C(=C\c2cc(N=Nc3ccccc3)ccc2O)SC1=S	5	nt	50	nt	nt	26
CCc1nc(N)nc(N)c1-c1ccc(Cl)c([N+](=O)[O-])c1	32	39	2	22	22	10
C[C@H](CO)N1C[C@H](C)[C@@H](CN(C)Cc2ccc(Oc3ccccc3)cc2)Oc2ccc(NC(=O)Cn3cnnn3)cc2CC1=O	nt	-12	nt	12	3	nt
Nc1nc(N)c2c(ccc3nccc32)[nH]1	1	16	-9	0	56*	-12	DNA binder FP=-12%
CCCC#Cc1cnc2c(c1)C(=O)N([C@@H](C)CO)C[C@@H](C)[C@H](CN(C)C(=O)C1CCC1)O2	nt	nt	nt	-5	1	nt
C=CCn1c(O)c(N=Nc2ccccc2)c2ccccc21	1	-17	3	-2	55*	-8	DNA binder FP=-3%
COc1cc(/C=N/NS(=O)(=O)c2ccc3ccccc3c2)ccc1OCc1ccc(C(=O)O)cc1	67*	84*	-38	82*	69*	-35	DNA binder FP=10%
CN(C)c1ccc2c(c1)[C@@H]1C[C@@H](CC(=O)NCc3ccc(Oc4ccccc4)cc3)O[C@H](CO)[C@@H]1O2	nt	52	nt	nt	52*	nt	DNA binder FP=3%
CC(C)(C)[S@@](=O)N1Cc2cc(C(=O)NCCc3ccncc3)nc(-c3cccc(-c4ccccc4)c3)c2[C@H]1CCO	nt	12	nt	-21	-1	nt
COc1ccccc1CNC(=O)C[C@@H]1C=C[C@H](NC(=O)CC2CC2)[C@@H](CO)O1	nt	-7	nt	27	9	nt
COc1ccc(S(=O)(=O)Nc2ccc3c(c2)C(=O)N([C@@H](C)CO)C[C@@H](C)[C@@H](CN(C)S(=O)(=O)c2c(C)noc2C)OCCCC[C@@H](C)O3)cc1	nt	14	nt	12	13	nt
SMILES	LMP1 NFkB inh	PAX8 inh HTS	TWEAK Fn14 block	LGR2 inh	EWS-Fli block	TROY NFkB inh	others
CO[C@H]1CN(C)C(=O)c2ccc(NS(=O)(=O)c3cccc(C)c3)cc2OC[C@H](C)NC[C@@H]1C	nt	nt	nt	1	5	nt
C[C@H]1CN([C@@H](C)CO)C(=O)Cc2cc(NC(=O)CCC(F)(F)F)ccc2O[C@H]1CN(C)Cc1ccc(C(=O)Nc2ccccc2N)cc1	nt	46	nt	11	53*	nt	DNA binder FP=3%[56 µM]
CC(C)(C)C(=O)Nc1ccc(N=Nc2ccccc2)cc1	-4	-37	4	72*	59*	83*	DNA binder FP=-5%
CCOc1ccccc1CNC(=O)c1ccc(Sc2ccc(Cl)cc2)c(NC(C)=O)c1	4	3	-10	-5	80*	18	DNA binder FP=5%
COC(=O)CC1(C(=O)OC)Oc2ccc(Br)cc2C(=O)N1c1cccc(Cl)c1Cl (stereo not drawn)	7	41	27	20	64*	21	DNA binder FP=-8%
Cc1ccccc1NC(=O)C(=Cc1ccc(C(=O)O)cc1)C(=O)Nc1ccccc1C	9	109*	78*	27	54*	16	DNA binder FP=-9%
C=CCOc1ccccc1C(=O)/C=C1/C(=O)Nc2ccccc21	5	0	24	7	58*	20	DNA binder FP=-5%
O=S(=O)(c1ccccc1)c1cc(O)ccc1O	-8	1	15	10	7	-3
